# Experimental data as given in the supplement of paper PMC11417369.
# Whole data set: some 25,000 sequences, median “ln(normalized median fluorescence intensity)” near 6.7, cut for the highest 2% near 10. This excerpt belongs to a sample that is enriched for the highest values.
# System: PfHDP1 homeodomain (GST-tagged)
# Test: gcPBM binding intensity (ln(normalized median fluorescence intensity)); higher = stronger DNA binding
# In short: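 Alexa488 anti-GST antibody, scanned at 488 nm, detected GST-tagged P. falciparum DNA-binding domains that had been expressed in E. coli and incubated for 1 h on an Agilent 4 × 180k array. The array carried primer-extended double-stranded 36-bp intergenic genomic probes and negative controls. Binding intensity is the highest Masliner-normalised natural-log median intensity across replicate spots of either orientation of each probe.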
row,Sequence,gcPBM binding intensity (ln)
1,TGTTTTTAAAAATATACACACACAGATATTATATAT [CACACA_site8162],6.73
2,TACTTATTTGATTGGGTGCATATATATAGTATGTAT [GTGCAC_site9845],9.2
3,CACAAAAAGAAACACACACACATATATATTTATTAT [CACACA_site3646],6.73
4,TTTTTATATTTTTGCACACATTCTTTACTCTTCAAA [CACACA_site2210],10.4
5,ACACATACACATTAGGTGCATATATTTCAATATTAC [GTGCAC_site9423],9.83
6,TTTTAATTTATTTATGCACACATATATAATTACACA [CACACA_site8126],10.1
7,AATAAATACTAAATGGTGCAAAATTTTTTAACACTG,10
8,AATATAATATAATGCACACATAAACAAAAAAAAAAT [CACACA_site1304],10.5
9,TTATGTTCTTAATGCACACTTATAAGTATCTTATAA [CACACA_site1394],9.72
10,TAAAATAAAAAGTTTACACACATATATAATTTTAAT [CACACA_site662],6.24
11,CATAAATTAATAGTCACACACGTATTTTTTATATAT [CACACA_site2526],6.16
12,TATATATATATATTCACACATAAATATATGCACCCA [CACACA_site4263],11
13,ATAATACAAAATACATGTACAAATATTTTTCATATT [XGTACX_site1721],6.43
14,ATATATTTTTAATATGCACACAAGAATACATTCACA [CACACA_site914],9.51
15,TTAATTTATTTATGCACACATATATAATTACACATA [CACACA_site4544],10.7
16,AAAAATAAAAGGTGTGCACACAAAAATATATATATA [CACACA_site8507],10.7
17,AACGGGGGTAGTTTTATGCACACGTTTATTAATGCT [CACACA_site3173],9.56
18,TATATTAACAAAATGGTGCAATAATTTCTATATTAT [GTGCAC_site9857],10.5

row,Sequence,gcPBM binding intensity (ln)
1,TTTCATTTGTCGTTATGTACTTATTAAATATTATTA [XGTACX_site7709],6.92
2,AAAAAAAAAAAAAGGTGTACATGCAAAATAAATTCT [XGTACX_site4592],6.48
3,GCTAAAAGTATATGCACACACATATATATGCACATA [CACACA_site1635],11
4,GCACAAATATATATATATATATATATATATATATAT [GTGCAC_negctrl_site661],9.39
5,TAAGATGATATAGACTGTACATATTGAACTTACAAG [XGTACX_site4290],6.29
6,TTTATTTTATCATTTGCACACGCACGCCCACATAAA [CACACA_site353],10.6
7,TGGAGGATAGTTCACAGTACCCAGTAACTCTACGGA [XGTACX_site4930],6.22
8,TATTTCAAATGTTATGTGCACATATTAATCCTACTT [GTGCAC_site9738],10.7
9,ATAAAATATAGGTATGCACACACATATACTTCTGTG [CACACA_site8398],8.84
10,TAACTTAATTTTAATGCACACAATTTATATATATAT [CACACA_site6022],10.5
11,TTCTTAAGGAACGAACGTACAGAATAAAAAGTAAAA [XGTACX_site4294],6.61
12,AAAAGATATATTATATGTACTAATTATATGATAAAT [XGTACX_site4192],6.32
13,TTTTTTATTCTTTTTGCACACAGGAAATTTACAGAT [CACACA_site1090],10.6
14,TATATAAAAAATAGGTGGTCAACTTAAATATTTTAT [XGTACX_site4495],6.46
15,TTTATATTAGGTCTTGAACGATTTTCATCATTATTA [TGCATGCA_negctrl_site100],6.04
16,ATATATATATATATTGCACACACAATTATTATTATT [CACACA_site8721],10.6
17,AATTAATAAAAAAGGTGTACAGTAAATGCAATAATC [XGTACX_site7956],8.08
18,ATATATATATATATATGTACATATTATTAATAATAT [XGTACX_site6667],9.32
